Source: PubChem BioAssay
Mtb hypoxia inh – inhibitors of hypoxia-regulated fluorescent reporter in Mycobacterium tuberculosis. M. tuberculosis hypoxia-regulated fluorescent reporter, fluorescence. fluorescence inhibition, % (concentration not given with the values). 300,000 tested, 0.1% active; in the data active means fluorescence inhibition mostly above about 23%, no sharp cut-off; inactive means mostly below about 17%
Mtb UGM inh – Mtb UDP-galactopyranose mutase inhibition; inhibition, % at 10 µM; P9WIQ1; AID 504406; 320,000 tested, 0.06% active; purified UGM, fluorescence polarization probe displacement; in the data active means inhibition above about 10%, passing the limit was not always enough
Target sequence (P9WIQ1 whole entry, looked up): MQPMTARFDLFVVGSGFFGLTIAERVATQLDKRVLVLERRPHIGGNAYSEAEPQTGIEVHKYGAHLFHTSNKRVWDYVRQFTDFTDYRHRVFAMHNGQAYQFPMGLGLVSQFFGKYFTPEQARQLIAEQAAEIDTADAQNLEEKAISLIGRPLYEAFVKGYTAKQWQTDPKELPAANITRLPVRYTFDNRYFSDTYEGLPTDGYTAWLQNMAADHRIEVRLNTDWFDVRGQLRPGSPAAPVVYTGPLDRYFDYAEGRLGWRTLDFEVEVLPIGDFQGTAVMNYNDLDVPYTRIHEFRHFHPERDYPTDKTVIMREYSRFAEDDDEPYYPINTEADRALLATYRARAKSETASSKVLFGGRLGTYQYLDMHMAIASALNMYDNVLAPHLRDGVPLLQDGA
FadD28 FP inh – inhibitors of Mycobacterium tuberculosis FadD28 bisubstrate binding | FadD28 bisubstrate probe binding, fluorescence polarization | inhibition, % at 12.5 µM | 360,000 tested, 0.22% active; in the data active means inhibition above about 8.5%, passing the limit was not always enough
Mtb FBA inh – Mtb fructose-bisphosphate aldolase inhibition. P9WQA3. purified M. tuberculosis FBA, fluorescence read-out. inhibition, % at 1 µM. 360,000 tested, 2.3% active. AID 588726;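 further: 0% = vehicle and 100% = reference inhibitor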
GDH-TPI counter-1 – inhibits GDH-TPI coupling enzymes, artifact for Mtb FBA screen. GDH-TPI coupled enzyme counterscreen, NADH absorbance. inhibition, % at 4.8 µM. 360,000 tested, 1.2% active; in the data active means inhibition above about 30%;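 further: 0% = DMSO wells and 100% = wells lacking the enzyme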
Rv3671c inh – Rv3671c (M. tuberculosis) protease inhibition | inhibition, % at 5.96 µM | 320,000 tested, 0.048% active | AID 2606 | P9WHR9; in the data active means inhibition above about 38%;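 further: extracellular domain of Rv3671c used as enzyme; 0% = enzyme with DMSO and 100% = no enzyme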
Mtb FBA confirm – Mtb FBA inhibition, confirmed. purified M. tuberculosis FBA, fluorescence read-out. inhibition, % at 1 µM. 5,600 tested, 78% active. shares compounds with Mtb FBA inh;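 further: 0% = vehicle wells and 100% = reference inhibitor wells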
GDH-TPI counter-2 – counter-screen for M. tuberculosis FBA inhibitors: GDH-TPI coupled enzyme inhibition; shares compounds with Mtb FBA inh; GDH-TPI coupled enzyme counterscreen, fluorescence; inhibition, % at 1 µM; 5,600 tested, 81% active; AID 652141; in the data active means inhibition above about 10%
Starred values were filed as active, the others as inactive; / = not tested or not shown; + = active, no number. Hits are enriched below; roughly 3.5% of the tested compounds scored in any of these assays. Unless noted, no stated cut-off is given here; in the data, active means inhibition above about 27%; inactive means the rest.

SMILES	Mtb hypoxia inh	Mtb UGM inh	FadD28 FP inh	Mtb FBA inh	GDH-TPI counter-1	Rv3671c inh	Mtb FBA confirm	GDH-TPI counter-2
CCOC(=O)c1sc(C)c2c1NC(C)(c1cccs1)NC2=O (centres undefined)	-8.0	2.6	-2.6	35.2*	9.6	-6.0	147.1*	109.4*
COc1cc([N+](=O)[O-])cc(C=NNC(=O)Cn2nc(C)cc2C)c1O	14.4	/	/	/	/	/	/	/
CCC(C)(C)n1nnnc1C(C(C)C)N(Cc1ccco1)Cc1cc2cc3c(cc2[nH]c1=O)OCO3 (centres undefined)	-1.3	6.1	0.1	29.3*	8.7	2.3	51.9*	44.0*
CCOc1ccc2nc(NCCCNS(=O)(=O)c3ccccc3)c(C#N)cc2c1	-4.3	0.9	0.2	36.6*	3.4	2.7	98.4*	64.1*
COc1ccc(S(=O)(=O)NCCc2ccccn2)cc1	2.1	-1.4	-2.9	-1.4	-8.5	1.2	/	/
CCN1CCSc2ccc(C(=O)Nc3ccc(NC(C)=O)cc3)cc21	3.8	-3.7	-3.1	6.8	14.8	1.7	/	/
Cc1ccc2nc3c(cc(C(=O)NCc4ccco4)c(=N)n3Cc3ccco3)c(=O)n2c1	3.0	0.7	-0.1	41.6*	14.3	0.6	48.8*	36.3*
CCOC(=O)c1cc(-c2ccc(Cl)cc2)nc2c1c(=O)[nH]c(=O)n2CCOC	15.7	2.4	-2.9	53.4*	6.6	6.6	68.2*	46.2*
COc1cccc(-c2cc(C(=O)NC3CC3)c3ccccc3n2)c1	-0.4	-2.0	/	-1.2	10.0	5.2	/	/
C(/C=C/c1ccccc1)=NNc1nncc(-c2ccccc2)n1	5.5	/	/	/	/	/	/	/
CCCCCCSc1cc(-c2nc3cnccn3c2NCCCC)ccc1OC	/	0.6	-3.7	15.0	12.1	6.2	/	/
O=C1/C(=C/c2cccnc2)Oc2cc(OS(=O)(=O)c3ccc(Cl)cc3)ccc21	-4.0	-0.1	1.2	1.0	2.5	-2.3	/	/
CC(C)c1ccc(C=Nn2cnnc2)cc1	14.1	/	/	/	/	/	/	/
Cc1nc(C(=NO)C(N)=O)cs1	16.3	/	/	/	/	/	/	/
Cc1n[nH]c(=S)n(N=Cc2ccccn2)c1=O	9.9	/	/	/	/	/	/	/
CCCCC1S/C(=N/N=Cc2cccs2)NC1=O (centres undefined)	-8.0	/	/	/	/	/	/	/
CCN1CCN(C(c2cc3cc4c(cc3[nH]c2=O)OCO4)c2nnnn2C(C)(C)CC)CC1 (centres undefined)	3.3	1.8	-2.0	94.2*	31.8*	3.3	8.6	0.8
O=C(COc1ccc2c3c(c(=O)oc2c1)CCC3)NC(Cc1ccc(Cl)cc1)C(=O)O (centres undefined)	/	2.4	-5.4	20.9	11.8	-4.7	/	/
CCOC(=O)COc1nc2c(c(-c3ccco3)c1C#N)CCc1ccccc1-2	-0.6	2.0	-3.6	30.3*	4.6	-7.6	25.3	14.4*
Cc1cccn2c(=O)c3cc(C(=O)NCc4ccc(F)cc4)c(=N)n(CCCN4CCOCC4)c3nc12	14.0	/	-0.6	79.9*	8.9	/	81.4*	81.8*
Cc1cccc(Cn2c(-c3ccc[nH]c3=O)nc3ccccc32)c1	0.1	-0.2	-0.6	100.9*	12.4	0.6	+	+
N#Cc1nc(-c2ccccc2F)oc1NCc1cccc2c1OCO2	3.1	1.3	-2.0	14.0	13.4	-14.6	/	/
CC1N(C)c2cccc3cccc(c23)N1C	21.6	2.0	-4.7	103.1*	3.0	-24.1	195.8*	128.0*
COc1ccc(/C=C2\SC(=O)N(CC(=O)Nc3ccc(O)cc3)C2=O)cc1OC	3.0	-0.9	1.2	1.1	23.1	/	/	/
COc1ccc(OC)c(/C=C/C(=O)Nc2cccc(S(=O)(=O)NC3=NCCCCC3)c2)c1	-3.6	-0.1	-2.1	19.9	-0.3	-25.6	/	/
SMILES	Mtb hypoxia inh	Mtb UGM inh	FadD28 FP inh	Mtb FBA inh	GDH-TPI counter-1	Rv3671c inh	Mtb FBA confirm	GDH-TPI counter-2
FC(F)(F)c1nc2nncn2c2c1CCCCC2	/	-1.1	-0.3	35.5*	12.2	-10.4	133.2*	117.2*
NS(=O)(=O)c1ccc(CCNC(=O)c2cc(-c3ccco3)nc3ccccc23)cc1	1.2	-0.2	-2.6	77.1*	18.6	-1.9	75.1*	72.8*
O=C(COc1ccc(C=NNS(=O)(=O)c2ccccc2)cc1)NCCc1ccccc1	11.8	/	/	/	/	/	/	/
Cc1ccc(/C=N/NC(=O)c2ccccc2OCc2ccc(F)cc2)o1	/	-3.7	-2.3	93.8*	24.2	-6.7	54.1*	47.0*
CC(=O)Nc1cnc(-c2ccccc2C(F)(F)F)cn1	/	/	-4.4	-3.3	-0.9	/	/	/
COC(=O)c1ccc(C(=O)OC)c(NC(=S)N2CCN(c3cccc(Cl)c3)CC2)c1	15.4	1.1	-0.9	20.1	-1.5	-0.1	/	/
